What all share (conditions): concentration: 1 μM,replicates: in singlicate; n = 1
Experiment [1] concerns EPHA7.
Experiment [2] concerns EPHA8.
The test system of experiment [3] is EPHB1.
In experiment [4] the test system is EPHB2.
The subject of experiment [5] is EPHB3.
Experiment [6] relates to EPHB4.
Experiment [7] relates to EPHB6.
The test system of experiment [8] is ERBB2.
In experiment [9] the test system is ERBB3.
Experiment [10] concerns ERBB4.

Experimental findings from publication PMC5540273 (PLoS ONE, 2017) are described below.
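Further: KINOMEscan kinase panel screen.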

Turning to `Cc1cccc(-c2nc(Nc3ccncc3)c3sccc3n2)n1` [GW869641], the “%Inh” value in [1] was determined as 6%; in experiment [2], 2%; in [3], 15%; in experiment [4] it was 6%; in [5], 16%; in [6], 0%. The “%Inh” value in experiment [7] was 30%; in experiment [8], 29%; in [9], 29%; in [10], 13%.

`COC(=O)Nc1nc2cc(Oc3ccc(NC(=O)Nc4cc(C(F)(F)F)ccc4Cl)cc3)ccc2[nH]1.Cl` [GW697465]: the “%Inh” value in [1] is reported as 84%; in experiment [2] it was 99.7%; in experiment [3] it was 62%; in experiment [4], 60%; in experiment [5] it was 10%; in [6], 51%. Further, the “%Inh” value came out at 83% in experiment [7], 45% in [8], 25% in experiment [9] and 37% in experiment [10].

With `O=C(Nc1ccccc1)c1cccc(Oc2ccc3nccn3n2)c1`, the “%Inh” value in [1] stood at 0%; in experiment [2] it was 1%; in experiment [3], 13%; in [4] it was 8%; in experiment [5], 0%; in experiment [6], 3%. Further, the “%Inh” value in experiment [7] stood at 64%; in experiment [8] it was 0%; in experiment [9], 39%; in experiment [10], 0%.

Regarding `C[C@@H](Oc1cc(-n2cnc3cc(-c4cnn(C)c4)ccc32)sc1C(N)=O)c1ccccc1Cl` [GSK580432], the “%Inh” value amounted to 4% in [1]; 34% in [2]; 29% in experiment [3]; 0% in experiment [4]; 16% in experiment [5]; 19% in experiment [6]. The “%Inh” value was found to be 93.7% in experiment [7], 0% in experiment [8], 0% in experiment [9] and 0% in experiment [10].

Turning to `COc1cc2c(Nc3ccc(NC(=O)c4ccccc4)cc3)ncnc2cc1OCCCN1CCOCC1` [GSK301329], the “%Inh” value in experiment [1] is 6%; in [2] it was 12%; in [3], 20%; in experiment [4], 0%; in experiment [5], 5%; in [6], 2%. For the same compound, the “%Inh” value is recorded as 79% in experiment [7], 72% in experiment [8], 0% in experiment [9] and 85% in experiment [10].

Regarding `CC(C)c1nc(-c2cccc(NS(=O)(=O)c3ccccc3)c2)c(-c2ccnc(Nc3ccc4c(c3)CN(C)CC4)n2)s1` [GSK1649598], the “%Inh” value in experiment [1] is 13%; in experiment [2], 80%; in experiment [3], 34%; in [4] it was 0%; in [5], 0%; in [6], 11%. The “%Inh” value in [7] is listed as 98.5%; in experiment [8], 86%; in [9] it was 97.7%; in experiment [10], 98.8%.

In the case of `C[C@@H]1CCN(C(=O)N2CCCC2)C[C@@H]1N(C)c1ncnc2[nH]ccc12`, the “%Inh” value in experiment [1] came to 0%; in experiment [2], 0%; in experiment [3], 0%; in experiment [4], 5%; in [5] it was 26%; in experiment [6] it was 0%. The “%Inh” value in experiment [7] was 34%; in experiment [8], 10%; in [9], 0%; in experiment [10] it was 7%.

In the case of `Cn1ccc2ncnc(Oc3ccc(NC(=O)Nc4ccnc(C(F)(F)F)c4)c(Cl)c3)c21`, the “%Inh” value worked out at 6% in [1]; 14% in [2]; 5% in [3]; 28% in experiment [4]; 25% in experiment [5]; 20% in experiment [6]. Moreover, the “%Inh” value is recorded as 36% in experiment [7], 20% in [8], 0% in [9] and 0% in experiment [10].
